Measurements as given in PubChem BioAssay (EPA / NIEHS).
Records with an inconclusive call do not appear. The source made the active and inactive calls. Rule for the calls: active = hit-call score of the fitted dose curve at least 0.9, where 1 is the maximum; inconclusive = response in the unintended direction; inactive = score below 0.9.

Tests used:
[1] = TOX21_p53_BLA_p2_viability: Viability Assessment in the Tox21 HCT-116 p53 Agonism Beta-lactamase Assay, Phase 2 (AID 2283591);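 note: compound exposure lasted 16 h at 37 °C; actives lower the ATP signal meaning cytotoxicity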
Outline: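 HCT116 p53-bla cells, 4000/well, dosed after 5 h plating (217-fold dilution of DMSO stocks) and incubated 16 h at 37C. Viability taken as cellular ATP by CellTiter-Glo luminescence after 30 min RT; signal loss marks cytotoxicity.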

[2] = biological target: Cellular tumor antigen p53 (Homo sapiens) (UniProt P04637); assay: TOX21_p53_BLA_p2_ratio: Tox21 HCT-116 p53 Agonism Beta-lactamase Assay, Ratio, Phase 2 (AID 2283592)
Sequence of Cellular tumor antigen p53 (Homo sapiens) (P04637 whole entry, looked up): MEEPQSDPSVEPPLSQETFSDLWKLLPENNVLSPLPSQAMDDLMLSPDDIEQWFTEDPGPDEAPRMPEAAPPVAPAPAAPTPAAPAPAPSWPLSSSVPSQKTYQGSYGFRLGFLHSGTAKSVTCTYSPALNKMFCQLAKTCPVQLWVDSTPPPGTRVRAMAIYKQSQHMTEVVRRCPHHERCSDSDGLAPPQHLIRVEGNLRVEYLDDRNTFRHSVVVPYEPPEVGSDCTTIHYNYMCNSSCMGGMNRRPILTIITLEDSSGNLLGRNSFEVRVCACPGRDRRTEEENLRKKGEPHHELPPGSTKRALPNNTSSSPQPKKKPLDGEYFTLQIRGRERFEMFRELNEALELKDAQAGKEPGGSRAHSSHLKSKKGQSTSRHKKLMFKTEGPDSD
Outline: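 DMSO-normalized, positive-direction endpoint derived from the 460 nm/530 nm FRET ratio in HCT116 p53 beta-lactamase reporter cells exposed 16 h at 37C and loaded with CCF4-AM for 2 h.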

[3] = TOX21_p53_BLA_p3_viability: Viability Assessment in the Tox21 HCT-116 p53 Agonism Beta-lactamase Assay, Phase 3 (AID 2283593);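 note: cells exposed to compound for 16 h before reading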
Outline: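 HCT116 cells, 4000/well, dosed 5 h after plating by pin transfer (217-fold dilution from DMSO stock) and incubated 16 h at 37C, 5% CO2. Viability read as ATP luminescence with CellTiter-Glo after 30 min at room temperature.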

[4] = biological target: Cellular tumor antigen p53 (Homo sapiens) (UniProt P04637); assay: TOX21_p53_BLA_p3_ratio: Tox21 HCT-116 p53 Agonism Beta-lactamase Assay, Ratio, Phase 3 (AID 2283596)
Outline: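 Cells were seeded at 4000/well, rested 5 h at 37C, then dosed with DMSO compound solutions (217-fold dilution) for 16 h. CCF4-AM substrate was loaded for 2 h at room temperature, and the 460/530 nm emission ratio was fitted for gain of signal versus DMSO.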

[5] = TOX21_p53_BLA_p4_viability: Viability Assessment in the Tox21 HCT-116 p53 Agonism Beta-lactamase Assay, Phase 4 (AID 2283597);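 note: hits lower the luminescence signal meaning cytotoxicity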
Outline: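 In this multiplexed secondary endpoint, HCT116 cells (4000 per well, compound at 5 h, 16 h treatment) received CellTiter-Glo after the beta-lactamase read. Luminescence after 30 min RT reflects ATP, and falling signal marks cytotoxicity.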

[6] = biological target: Cellular tumor antigen p53 (Homo sapiens) (UniProt P04637); assay: TOX21_p53_BLA_p5_ratio: Tox21 HCT-116 p53 Agonism Beta-lactamase Assay, Ratio, Phase 5 (AID 2283599)
Outline: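 HCT-116 p53-bla cells (4000/well) plated 5 h, dosed with compound (217-fold DMSO dilution) for 16 h at 37 C; CCF4-AM substrate 2 h at room temperature. Activity is the 460/530 nm emission ratio (405 nm excitation), fitted in gain-of-signal direction versus DMSO.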

[7] = TOX21_p53_BLA_p5_viability: Viability Assessment in the Tox21 HCT-116 p53 Agonism Beta-lactamase Assay, Phase 5 (AID 2283600)
Outline: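 Here cell health was gauged by ATP levels in wells holding 4000 cells, each treated 16 h with DMSO-delivered compounds at 217-fold dilution; reduced luminescence marked toxicity.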

[8] = biological target: Cellular tumor antigen p53 (Homo sapiens) (UniProt P04637); assay: TOX21_p53_BLA_p4_ratio: Tox21 HCT-116 p53 Agonism Beta-lactamase Assay, Ratio, Phase 4 (AID 2283601)
Outline: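 HCT-116 p53 beta-lactamase reporter cells (4000/well) preincubated 5 h, then compound (217-fold dilution of DMSO stock) for 16 h at 37C. CCF4-AM substrate added 2 h at room temperature; 460/530 nm emission ratio fitted upward versus DMSO.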

Measured: AC50

CC(C)(C)OC(=O)N1C[C@@H](F)C[C@H]1C(=O)O
inactive: all assays above

Cc1cc(N)c2ccccc2[n+]1CCCCCCCCCC[n+]1c(C)cc(N)c2ccccc21
inactive: all assays above

N#CCc1cccc(C(F)(F)F)c1
inactive: all assays above

CCC(C)[C@H]1O[C@]2(C=C[C@@H]1C)C[C@@H]1C[C@@H](C/C=C(\C)[C@@H](O[C@H]3C[C@H](OC)[C@@H](O[C@H]4C[C@H](OC)[C@H](NC(C)=O)[C@H](C)O4)[C@H](C)O3)[C@@H](C)/C=C/C=C3\CO[C@@H]4[C@H](O)C(C)=C[C@@H](C(=O)O1)[C@]34O)O2 (stereo partly specified)
active: [1] 13 µM | [2] 15 µM | [3] 23 µM | [4] 34.5 µM | [5] 9.38 µM | [6] 22.3 µM | [7] 15.8 µM | [8] 12 µM

S=C1NC=NC2N=CNC12 (stereo unspecified)
active: [1] 2.15 µM | [2] 7.37 µM | [3] 2.33 µM | [4] 7.71 µM | [5] 2.3 µM | [6] 6.33 µM | [8] 8.02 µM
inactive: [7]

CCC(C)(C)c1ccc(CC(C)CN2C[C@@H](C)O[C@@H](C)C2)cc1 (stereo partly specified)
active: [5] 32.7 µM
inactive: all other assays above

C=C1CC[C@H](O)C/C1=C/C=C1\CCC[C@]2(C)[C@@H]([C@H](C)CCCC(C)(C)O)CC[C@@H]12
active: [1] 12.8 µM | [2] 19.2 µM | [3] 13.7 µM | [4] 27.6 µM | [5] 12.8 µM | [6] 23.2 µM | [7] 13.1 µM | [8] 18.6 µM

O=[N+]([O-])c1c(Cl)cccc1-c1c[nH]cc1Cl
active: [3] 37.2 µM | [4] 23.6 µM | [5] 36.3 µM
inactive: all other assays above

O=C1CCc2ccc(OCCCCN3CCN(c4cccc(Cl)c4Cl)CC3)cc2N1
active: [3] 23 µM | [7] 23 µM
inactive: all other assays above

C=CC(=O)Nc1cc2c(Nc3ccc(F)c(Cl)c3)ncnc2cc1OCCCN1CCOCC1
active: [3] 38.7 µM | [4] 25.4 µM | [8] 7.82 µM
inactive: all other assays above

CCOc1ccc(Cc2nccc3cc(OCC)c(OCC)cc23)cc1OCC
inactive: all assays above

CC(C)(C)C(=O)O
inactive: all assays above

C=CC(=O)OCC1CC2CC1C1CCC(COC(=O)C=C)C21 (stereo unspecified)
inactive: [3] | [4] | [7]
active: [1] 65.8 µM | [2] 55.2 µM | [5] 64.1 µM | [6] 74.8 µM | [8] 53 µM

CC(C)c1ccc2sc3ccccc3c(=O)c2c1
active: [5] 72.8 µM
inactive: all other assays above

CCCCCCCCCCCCCCCCCCNC(=O)OC1CCN(C(=O)OC[C@H](COC(=O)N(Cc2cccc[n+]2CC)C(=O)c2ccccc2OC)OC)CC1
active: [5] 30.2 µM | [6] 35.7 µM | [8] 38.4 µM
inactive: all other assays above

CCOC(=O)C=CC(=O)O
inactive: all assays above

CCC(C)n1ncn(-c2ccc(N3CCN(c4ccc(OC[C@H]5CO[C@](Cn6cncn6)(c6ccc(Cl)cc6Cl)O5)cc4)CC3)cc2)c1=O (stereo partly specified)
inactive: all assays above

COc1nc(N)nc2c1ncn2[C@@H]1O[C@H](CO)[C@@H](O)[C@@H]1O
inactive: all assays above

CN(C)c1nc(N(C)C)nc(N(C)C)n1
inactive: all assays above

O[C@@H](c1cc(C(F)(F)F)nc2c(C(F)(F)F)cccc12)[C@H]1CCCCN1
active: [1] 32.7 µM | [2] 28.9 µM | [3] 34 µM | [4] 43.6 µM | [5] 24.6 µM | [6] 42.9 µM | [7] 22 µM | [8] 39.6 µM

c1ccc(OCc2ccc(CCCN3CCOCC3)cc2)cc1
inactive: all assays above

CCCCCCOc1ccc(C(=N)N(CCCC)CCCC)c2ccccc12
active: [1] 23 µM | [2] 32.7 µM | [3] 23 µM | [4] 36.4 µM | [5] 10.1 µM | [6] 29.5 µM | [7] 23 µM | [8] 19.9 µM

c1ccc(-c2ccc(C(c3ccccc3)n3ccnc3)cc2)cc1 (stereo unspecified)
inactive: [1] | [3] | [7]
active: [2] 35.9 µM | [4] 39.5 µM | [5] 38.2 µM | [6] 36.5 µM | [8] 34.1 µM

CCCCCCCCCCCC[n+]1ccc2ccccc2c1
active: [1] 33.6 µM | [2] 11 µM | [3] 35.9 µM | [4] 15 µM | [5] 23 µM | [6] 28.5 µM | [7] 33.4 µM | [8] 21.8 µM

CCCOc1ccccc1-c1nc2n[nH]nc2c(=O)[nH]1
inactive: all assays above

Cc1cc(CC(C)CC(C)(C)C)n(O)c(=O)c1 (stereo unspecified) (tested in a mixture with another compound)
inactive: [1] | [2] | [4]
active: [3] 43.5 µM | [5] 34.1 µM | [6] 36.1 µM | [7] 41.8 µM | [8] 33 µM

CNCCCC1c2ccccc2C=Cc2ccccc21
inactive: all assays above

O=C(NOCC1CC1)c1ccc(F)c(F)c1Nc1ccc(I)cc1Cl
active: [2] 7.89 µM | [3] 23 µM | [4] 23.9 µM | [5] 23 µM | [6] 20.5 µM | [7] 19.7 µM | [8] 30.5 µM
inactive: [1]

O=C(c1ccc(O)cc1)c1ccc(O)c(O)c1O
inactive: all assays above

CCCOc1ccc(C(=O)OCCN(CC)CC)cc1N
inactive: all assays above

O=C(NCC1CCCCN1)c1cc(OCC(F)(F)F)ccc1OCC(F)(F)F (stereo unspecified)
inactive: all assays above

CCN(CC)c1ccc(C(=C2C=CC(=[N+](CC)CC)C=C2)c2ccccc2)cc1
active: [1] 1.81 µM | [2] 4.15 µM | [3] 2.75 µM | [4] 6.97 µM | [5] 1.94 µM | [6] 9.22 µM | [7] 2.93 µM | [8] 11.1 µM

COC(=O)C1=C(C)NC(C)=C(C(=O)OCCCN2CCC(c3ccccc3)(c3ccccc3)CC2)C1c1cccc([N+](=O)[O-])c1 (stereo unspecified)
active: [1] 32.9 µM | [2] 42 µM | [3] 36 µM | [4] 36.8 µM | [5] 28.8 µM | [6] 43.6 µM | [7] 37.4 µM | [8] 42.8 µM

CC(=O)c1cccc([N+](=O)[O-])c1
inactive: all assays above

CO[Si](CCCNc1ccccc1)(OC)OC
inactive: all assays above

CN1CCN(c2cc3c(nn2)Oc2ccccc2N3C)CC1
inactive: all assays above

O=C1c2c(O)cccc2[C@H]([C@@H]2O[C@H](CO)[C@@H](O)[C@H](O)[C@H]2O)c2cc(CO)cc(O)c21
inactive: all assays above

CN(C)CCN(C)CCN(C)C
inactive: all assays above

SC1CCCCC1
inactive: all assays above

N[C@@H](COP(=O)(O)O)C(=O)O
inactive: all assays above

Cc1cc(CC(=O)O)n(C)c1C(=O)c1ccc(Cl)cc1
inactive: all assays above

Oc1c(Br)cc(Br)c2cccnc12
active: [2] 5.02 µM | [5] 7.62 µM
inactive: all other assays above
